# Results with a measured potency or affinity are listed apart. The source made the active and inactive calls.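 How the source made its calls: active means cell killing whose fitted half-effect concentration is at most twice the top valid dose tested; inconclusive means flat curve with 30 to 70% killing, or a poor fit; inactive means effect in the rising direction, plus the rest.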
# Assay: A549 cell cytotoxicity, dose response, cytotoxicity control, ATP luminescence, cherry-pick, set 2 (AID 1053124)
# Settings: A549 viability, ATP luminescence (CellTiter-Glo), 72 h; series mostly up to 26 µM
row,SMILES,outcome
1,CC1=C(C(=O)N2CCN(c3cc(C)ccc3C)CC2)C2(CCCCC2)OC1=O,inactive
2,CCCOc1ccc(NC(=O)c2c(-c3ccccc3)noc2C)cc1,inactive
3,CCC(C)n1c(=N)c(C#N)cc2c(=O)n3cccc(C)c3nc21 (centres undefined),inactive
4,CN1CCN(c2nc3ccccn3c(=O)c2/C=C(\C#N)S(=O)(=O)c2ccccc2)CC1,inactive
5,Cc1ccc(NC(=O)Nc2ccnc(-c3cccnc3)n2)cc1,inactive
6,Cc1ccc(-c2nc3ccsc3c(=O)[nH]2)cc1,inactive
7,COc1ccccc1C(=O)c1cc2ccc(O)cc2oc1=O,inactive
8,CCOC(=O)c1cc2c(=O)n3ccccc3nc2n(Cc2ccc(Cl)cc2)c1=N,inactive
9,O=C(C1=NN(c2ccccc2)C2C(=O)N(c3ccccc3)C(=O)C12)c1ccccc1 (centres undefined),inactive
10,Cn1cc(C(c2ccccc2OCC(=O)O)c2cn(C)c3ccccc23)c2ccccc21,inactive
11,O=c1oc2c(CN3CCN(CCO)CC3)c(O)ccc2cc1-c1ccccn1,inactive
12,O=C(O)C1=CC[C@@H](c2ccc(Cl)cc2)N(S(=O)(=O)c2ccc(Cl)cc2)[C@H]1c1ccc(F)cc1,inactive
13,O=C(NCc1ccc(F)cc1)C1CCCN1C(=O)Nc1cccc(F)c1 (centres undefined),inactive
14,O=C(O)c1ccc(-c2ccc(/C=C3\NC(=O)N(Cc4ccc(Cl)cc4)C3=O)o2)cc1,inactive
15,Cc1c(C(=O)NCc2ccc(Cl)c(Cl)c2)sc(=O)n1Cc1cccc(F)c1,inactive
16,COc1ccc(CNC(=O)c2sc(=O)n(Cc3ccc(C)cc3)c2C)cc1OC,inactive
17,O=C1CCc2cc(S(=O)(=O)NC(Cc3ccccc3)C(=O)NCCC3=CCCCC3)ccc2N1 (centres undefined),inactive
18,COCCNC(=O)c1cc2c(=O)n3cccc(C)c3nc2n(Cc2ccncc2)c1=N,inactive
19,O=C(O)c1ccc(N/N=C/c2ccc(-c3ccccc3Cl)o2)cc1,inactive
20,CC(C)OCCCn1c(=N)c(C(N)=S)cc2c(=O)n3ccccc3nc21,inactive

row,SMILES,outcome
1,CSC1=NSC2=NC(=O)/C(=C/c3coc4ccc(O)cc4c3=O)C(=N)N12,inactive
2,Cc1cc(=O)oc2cc(OC(=O)c3cncc(Br)c3)ccc12,inactive
3,COCc1cc(C)nc(SCC(=O)Oc2ccc(Cl)cc2)c1C#N,inactive
4,O=C(NS(=O)(=O)c1ccc(Cl)s1)c1ccccc1,inactive
5,CCCCN(CCCC)CC(O)Cn1c2ccccc2c(=O)c2ccccc21 (centres undefined),inactive
6,COC(=O)C1=CN(C)C=C(C(=O)OC)C1c1ccccc1Cl,inactive
7,CCCCn1nc(NC(=O)c2cccs2)c2cc3cc(OC)ccc3nc21,inactive
8,Cc1cc(CNC(=O)c2ccc3c(c2)OCO3)c2ccccc2n1,inactive
9,CCOc1ccc2nc(NCCCNS(=O)(=O)c3ccc(F)cc3)c(C#N)cc2c1,inactive
10,Cc1cc2cc(CNC(=O)c3ccco3)ccc2n1C,inactive
11,C=Cc1ccc(Cn2c(C)c(C(=O)NCc3cccc(C)c3)sc2=O)cc1,inactive
12,COc1ccc(S(=O)(=O)Cc2ccc(C(=O)N3CCN(Cc4ccccc4)CC3)o2)cc1,inactive
13,CCC(=O)N1C(C(=O)NCc2ccc(OC)cc2)CSC1c1ccc(OC)cc1 (centres undefined),inactive
14,CCOc1ccc(C2C(C#N)=C(N)Oc3cc(O)ccc32)cc1OCC (centres undefined),inactive
15,CCc1ccccc1S(=O)(=O)Cc1ccc(C(=O)N2CCN(c3ccccc3OC)CC2)o1,inactive
16,Cc1c(Nc2c3ccccc3nc3ccccc23)c(=O)n(-c2ccccc2)n1C,inactive
17,CC/C(C)=N\Nc1nc(-c2cc3cc(OC)ccc3oc2=O)cs1,inactive
18,O=C(/C=C/c1ccccc1)C1=C(O)C(=O)N(CCO)C1c1ccc2c(c1)OCO2 (centres undefined),inactive
19,CCOC(=O)c1oc2c(CN3CCN(CCO)CC3)c(O)c(CC)cc2c(=O)c1-c1nc2ccccc2s1,inactive

# Source: PubChem BioAssay AID1053124 (Broad Institute, 2014)
